Source: PubChem BioAssay AID445 (National Center for Advancing Translational Sciences (NCATS), 2006)
About 40 (0.04%) of roughly 110,000 compounds were called active. Another 22% or so got no clear call; they are omitted. Calls come from the whole dose curve; as a rule, active = well fitted curve in the direction sought with a large enough effect in the signal ratio (not every such curve was filed as active); inconclusive = small, poorly fitted or top-dose-only effect, or a change in a side signal; inactive = flat fitted curve, though single readings scatter; the % refers to the signal ratio. The full list was thinned out, with actives kept by preference.

Assay: IkB Signaling;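 note: 0% = basal untreated cells and 100% = reference inhibitor full response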
Conditions: ABC-DLBCL IkBa-CBG/CBR dual luciferase ratio, 4 h; series mostly up to 57.1 µM; IkBa stabilization activation: at the top concentration
Excerpt: NIH Molecular Libraries Screening Centers Network [MLSCN]
NIH Chemical Genomics Center [NCGC]
Nuclear factor kappa-B (NF-kappa-B) plays an important role in normal B cell development and survival. Diffuse large B cell lymphoma (DLBCL) is the most commonly observed type of non-Hodgkin's lymphoma. Gene expression analysis has identified an activated B cell-like subtype of DLBCL (ABC-DLBCL) which expresses known NF-kappa-B target genes. […] However, targets upstream of IKK have been largely unexplored and so nodes upstream of IKK in the NF-kappa-B pathway remain untested due to the lack of chemical probes.
A cell-sensor assay for I-kappa-B-alpha stabilization was developed with NIH investigator Dr. R. Eric Davis in Dr. Louis M. Staudt's laboratory. The assay uses green (CBG68) and red (CBR) emitting beetle luciferases [Chroma-Glo(TM) developed by Promega Corp.] where the green luciferase is fused to I-kappa-B-alpha and the red luciferase is present in its native state. Both luciferase genes are stably present in the OCI-Ly3 human ABC DLBCL cell line, but their expression is under the control of tetracycline-inducible promoters. Following the addition of doxycycline to induce expression of the luciferases, the green luminescence in control cultures rises only slowly because the CBG fusion partner I-kappa-B-alpha is targeted by IKK activity for rapid degradation. In contrast, green luminescence rises rapidly in the presence of proteasome inhibitors or IKK inhibitors. The rise in red luminescence of CBR is not affected by proteasome or IKK inhibitors, and serves as normalization for cell number and nonspecific effects. Compounds were screened as a concentration-titration series that ranged from 57 uM to 0.7 nM.
NCGC Assay Protocol Summary:
Cells were seeded in 1536-well plates at 5000 cells/3ul in IMDM medium containing 0.5% FBS, w/o phenol red, L-glutamine, 25 mM HEPES, 3 mg/ml sodium bicarbonate. After centrifugation for 1 min. at 1000 rpm, 23 nl of compounds or DMSO were delivered to each well using a pin tool. Then 1ul 80ng/ml doxycycline was dispensed into white solid 1536-well plates and the plates were incubated at 37C/5% C02 in a cell incubator for 4 hrs. Then 4 ul Chroma-Glo luminescent substrate mix (Promega) was added to each well. The plate was incubated at R.T. for 10-15 min. The plates were measured on a ViewLux plate reader for green luminescence (540/20 nm filter) and red luminescence (618/8 nm filter). The green and red luminescent signals were corrected for red and green luminescence filter overlap using previously determined filter calibration constants (determined using the procedure outlined in the Promega Technical Manual). The %Activity was determined from the ratio of corrected green/red luminescent values. Green luminescent and ratio %Activity was determined by normalizing to the difference in signal between basal cells (0% Activity) and cells incubated with 10 uM of the proteasome inhibitor MG-132 (100% Activity). Red luminescent %Activity was normalized to the difference between red luminesence in basal cells (0%Activity) and zero luminescence (-100% Activity).
Concentration-response curves were fitted to the signals arising from the green luminescence (I-kappa-B-alpha-luciferase fusion; IkB-luc) and the red luminescence (unfused luciferase; luc) as well as the calculated ratio. The concentration-effect curves were then classified based on curve quality (r2), response magnitude and degree of measured activity. Compounds were then categorized based on their concentration-response curves for all three datasets (Ikb-luc, luc and ratio).
Keywords: IKK, I-kappa-B, IkB, IkBa, cytotoxicity, luminescence, MLSMR, MLSCN, NIH Roadmap, qHTS, NCGC

| SMILES | IkBa stabilization activation |
| --- | --- |
| COc1cccc(CNC(=O)CCC(=O)N2CC3CCCN3c3ccccc32)c1 (stereo not drawn) | 1.48% (inactive) |
| CCCCNC(=O)c1ccc2c(c1)NC(=O)C(C(C)C)N2 (stereo not drawn) | -0.449% (inactive) |
| CCOc1ccc(N(CC)S(=O)(=O)N2CCCC(C(=O)NCc3ccc(Cl)cc3)C2)cc1 (stereo not drawn) | 0.399% (inactive) |
| Cc1ccc(C)c(NC(=O)C2CCCN(S(=O)(=O)c3cn(C)cn3)C2)c1 (stereo not drawn) | 1.43% (inactive) |
| O=C(CCc1nc(CN2CCN(S(=O)(=O)c3ccc(Cl)cc3)CC2)no1)N1CCCCC1 | 1.11% (inactive) |
| CCc1ccccc1OCCSc1nc(-c2cccs2)nc2cc(=O)[nH]n12 | 0.201% (inactive) |
| CCOC(=O)c1ccc(NC(=O)c2c(NCc3cccc(OC)c3)sc3c2CCC3)cc1 | -1.01% (inactive) |
| CCC1CCCCN1Cc1c(O)ccc2c(=O)c(Oc3ccccc3Cl)c(C(F)(F)F)oc12 (stereo not drawn) | 6.03% (inactive) |
| CCc1cc2c(cc3c(=O)n(CC(=O)N4CCN(c5cc(Cl)ccc5C)CC4)ncn32)s1 | -1.17% (inactive) |
| O=C1OC(C(=O)Nc2cccc(Br)c2)Cc2ccccc21 (stereo not drawn) | -0.928% (inactive) |
| CCOC(=O)c1c(C)[nH]c(C)c1S(=O)(=O)N(C)CC(=O)N1CCN(c2ccccc2)CC1 | 0.594% (inactive) |
| Cc1cc(C)c(NC(=O)Cn2c(SCC(=O)NCc3ccccc3)nc3ccccc32)c(C)c1 | -0.55% (inactive) |
| COc1ccc(Cl)cc1NC(=O)CSc1nc2ccccc2c2nc(-c3ccccc3)nn12 | 0.00394% (inactive) |
| COc1ccc(C2C(=O)N(C3CCCCC3)CC(=O)N2Cc2ccccc2Cl)cc1OC (stereo not drawn) | -0.663% (inactive) |
| COc1ccc(CNC(=O)C(C)n2nc(C)c3c(C)n(-c4ccccc4)nc3c2=O)c(OC)c1 (stereo not drawn) | 2.88% (inactive) |
| CCc1nn(CCCC(=O)NC(C)c2ccccc2)c(=O)c2cc3occc3n12 (stereo not drawn) | 0.87% (inactive) |
| COC(=O)c1c(NC(=O)c2cc(=O)c3c(C)cc(C)cc3o2)sc2c1CCCC2 | -1.94% (inactive) |
| COc1ccccc1NC(=O)C1=C(C)Nc2ncnn2C1c1sccc1C (stereo not drawn) | 0.985% (inactive) |
| CCOc1cc(CNC(=O)c2sc3ncnc(N(C)C4CCCCC4)c3c2C)ccc1OC | -1.17% (inactive) |
| CCCSc1nc2sc3c(c2c(=O)n1-c1cccc(Br)c1)CC(C)(C)OC3 | 1.69% (inactive) |
| COc1ccc(-c2onc(C)c2C)cc1S(=O)(=O)NCc1cccs1 | -1.8% (inactive) |
| Cc1ccc(S(=O)(=O)N2CCc3cc(C(=O)Nc4ccc(Cl)cc4C)ccc32)cc1 | -1.18% (inactive) |
| Cc1ccc(NC2=C(c3ccc(C(F)(F)F)cc3)C(=O)c3ccccc32)cc1F | 6.11% (inactive) |
| CCCC(=O)N1CCN(c2nc3c(OC)ccc(C)c3s2)CC1 | -4.62% (inactive) |

| SMILES | IkBa stabilization activation |
| --- | --- |
| Cc1oc2c(c1C(=O)Nc1ccc(F)c(F)c1)C1=NCCN1C=N2 | 0.228% (inactive) |
| COc1ccc(NC(=O)C2CCCN(S(=O)(=O)c3cccc4nonc34)C2)cc1Cl (stereo not drawn) | 1.73% (inactive) |
| Cc1ccc(-c2nc(Cn3c(=O)cc(-c4ccccc4)c4c(C)nn(C)c43)c(C)o2)cc1 | -0.408% (inactive) |
| CCc1cccc(NC(=O)Cn2nc(CC)n3c(cc4cc(C)ccc43)c2=O)c1 | 6.39% (inactive) |
| Cc1cc(OCC(=O)NCC2(N(C)C)CCCCC2)cc(C)c1Cl | 1.43% (inactive) |
| COC(=O)c1ccccc1NC(=O)c1ccc(COc2ccccc2Cl)o1 | -2.65% (inactive) |
| OCc1cnc(SCc2ccc(F)cc2)n1Cc1ccc(F)cc1 | 1.24% (inactive) |
| Cc1ccc2nc(-c3ccc(C)c(NC(=O)Cc4ccccc4)c3)oc2c1 | -2.33% (inactive) |
| Cc1cc2oc(C(=O)N(Cc3ccc(Cl)cc3)Cc3ccco3)c(C)c2cc1Cl | -1.24% (inactive) |
| CCOC(=O)c1c(C)[nH]c(C)c1S(=O)(=O)NCC(=O)NCc1cccc(C)c1 | 0.835% (inactive) |
| O=C(CC1Oc2ccccc2NC1=O)NCc1ccc(F)cc1 (stereo not drawn) | 2.65% (inactive) |
| CCN(CC)c1ccc(NS(=O)(=O)c2cc(-c3cc(C)no3)ccc2C)c(C)c1 | 0.135% (inactive) |
| Fc1ccc(-n2ncc3c(Nc4ccc(Oc5ccccc5)cc4)ncnc32)cc1 | -0.511% (inactive) |
| Cc1cccc(-c2nc(SCc3ccc(Br)cc3)n3[nH]c(=O)cc3n2)c1 | -5.03% (inactive) |
| CC(C)(C)OC(=O)N1CCC(c2c(C(=O)NCc3ccccn3)cnn2-c2ccc(F)cc2)CC1 | 0.0918% (inactive) |
| Cc1ccc(N2CC(C(=O)Nc3ccc(N(C)C)cc3)CC2=O)cc1Cl (stereo not drawn) | 1.8% (inactive) |
| Cc1ccc(Cn2c(CCCNC(=O)C3CCCCC3)nc3ccccc32)cc1 | 0.788% (inactive) |
| Cc1cc(C)cc(OCC(=O)Nc2c(C(=O)c3ccccc3)oc3ccccc23)c1 | -1.32% (inactive) |
| Cc1ccc(C)c(N2C(=O)N(Cc3c(F)cccc3Cl)c3ccccc3S2(=O)=O)c1 | 9.61% (inactive) |
| O=C(NCc1ccc(F)cc1)c1ccc2nc(N3CCCCC3)sc2c1 | -0.827% (inactive) |
| COc1ccc(CNS(=O)(=O)c2ccc(-c3cnc(C4CC4)o3)cc2)cc1 | -0.844% (inactive) |
| Cc1ccc2sc(N(Cc3cccnc3)C(=O)C3COc4ccccc4O3)nc2c1C (stereo not drawn) | -0.437% (inactive) |
| COc1ccc(C2c3c(oc4ccccc4c3=O)C(=O)N2Cc2ccc3c(c2)OCO3)cc1 (stereo not drawn) | 3.44% (inactive) |
| CCOC(=O)c1c(NC(=O)/C=C/c2ccc(OC)cc2)sc2c1CCC(C)C2 (stereo not drawn) | 1.01% (inactive) |
